Experimental findings from PubChem BioAssay are described below.

This test is described as follows: binders of probe aFST on microarray, primary screen, stem cell growth factor project, biochemical, small-molecule microarray, fluorescence 635/667 (AID 1086).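 Also: score merges 667 nm fluorescence with signal-to-noise of each printed compound spot.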 Particulars: higher = more signal.
Take `CC1CC/C=C\[C@H]2OC34C=CCN(C(C)(C)C)C(=O)[C@H]3N(CCCCCO)C(=O)[C@@H]4C2C(=O)O1` (stereo not given in full): the composite z-score was -0.581. The compound `COc1cc(NN2C(C(O)c3cc(OC)c(OC)c(OC)c3)C=CC3C(=O)N(C)C(=O)C32)cc(OC)c1OC` (stereo not given) yielded a composite z-score of 0.572. To `[N-]=[N+]=NCc1ccccc1[C@H]1OC(c2ccc(OCCCO)cc2)=N[C@@]1(Cc1ccccc1N=[N+]=[N-])C(=O)NCC(O)CO` (stereo not given in full) belongs 1.43; to `C=C(COC)/C(=C/C[C@H](OC(=O)c1ccncc1)c1ccccc1OCCO)c1cc(C(=O)OC)ccc1OC`, 0.431. Then `CC(C)=C1C(=O)C(c2ccccc2)=C2CN3C(=O)N(CCc4ccccc4)C(=O)[C@]3(Cc3ccc(C(F)(F)F)cc3)[C@H]21`, with 0.693; and `NCCCCCCNC(=O)[C@@H]1C[C@@H]2C(=O)N[C@@H](CCCCN)C(=O)N2[C@@H]1c1ccc(O)cc1`, with 0.077. As for `CC(C)[Si](C#CCCCC#N)(O[C@H](c1ccccc1)c1cn(Cc2ccccc2)nn1)C(C)C`, the composite z-score stood at 0.775. As to `CC(C)c1ccc(NN2C(C(O)c3ccc(C#N)cc3)C=CC3C(=O)N(c4ccccc4)C(=O)C32)cc1` (stereo not given), the composite z-score was 1.8. Regarding `COC(=O)[C@]1(CCS(=O)(=O)c2ccccc2)N=C(c2ccc(OCCCO)cc2)O[C@@H]1c1ccccc1N=[N+]=[N-]`, the composite z-score stood at 1.15. The compound `C=C[C@H](C)[C@H](OC(=O)Nc1ccc(SC)cc1)c1ccc(OCCO)cc1` had a composite z-score of 0.0319. `Cc1ccc(S[C@]2(C(=O)NCC(F)(F)F)CC(=O)N(Cc3cc(C(F)(F)F)cc(C(F)(F)F)c3)[C@@H]2c2ccc(CO)cc2)cc1` showed a composite z-score of -0.234. In the case of `O=C1OCCC=C[C@H]2OC34C=CCN(c5ccc6ccccc6c5)C(=O)[C@H]3N(CCCO)C(=O)[C@@H]4C12` (stereo not given in full), the composite z-score was -0.723.

As to `O=C1O[C@H](c2ccccc2)[C@H](c2ccccc2)N2[C@H]1[C@@H](C(=O)O)[C@]1(C(=O)Nc3ccc(C#CCCO)cc31)[C@H]2c1ccccc1OCCO`, the composite z-score was -0.0238. Turning to `COC(=O)[C@@]1(Cc2ccc(F)cc2)[C@H]2c3cc(C(=O)N4CCCC4)n(CCc4c[nH]c5ccccc45)c3C[C@H]2CN1C(=O)c1ccccc1`, the composite z-score was found to be 1.05. The compound `[N-]=[N+]=Nc1ccccc1C[C@]1(C(=O)N2CCOCC2)COC(c2ccc(OCCCO)cc2)=N1` had a composite z-score of 1.28. Take `C=CCN1C(=O)[C@]2(CCC(=O)OC(C)(C)C)N=C(c3ccc(OCCCO)cc3)O[C@@H]2c2ccccc21`: the composite z-score came out at 0.0909. `O=C1OCCC=C[C@H]2OC34C=CCN(Cn5nnc6ccccc65)C(=O)[C@H]3N(CCCO)C(=O)[C@@H]4C12` (stereo not given in full): the composite z-score was -0.601. `COCCOC(=O)N1C(=O)[C@@]2(c3ccccc31)[C@H](c1ccc(O)cc1)N1[C@H](c3ccccc3)[C@H](c3ccccc3)OC(=O)[C@H]1[C@@H]2C(=O)N1CCN(c2ncccn2)CC1` yielded a composite z-score of -0.165.

Compound `Cc1ccc(S[C@]2(C(=O)NCC(F)(F)F)CC(=O)N(Cc3cc(C(F)(F)F)cc(C(F)(F)F)c3)[C@@H]2c2ccc(CO)cc2I)cc1` showed a composite z-score of -0.666.

Take `C#CCN([C@@H](Cc1ccccc1)C(=O)OC)[C@@H](/C=C/C1CC1)[C@H](O)Cc1ccccc1`: the composite z-score is -0.283. Then `CC(C)C(CO)N1C(=O)[C@@H]2[C@H]3C(=O)OCC=C[C@H]3OC23C=CCN(c2ccc(Cl)cc2)C(=O)[C@@H]13` (stereo not given in full), with -0.243; and `COC(=O)[C@@]1(Cc2ccc(F)cc2)[C@H]2c3cc(C(=O)N4CCCC4)n(Cc4ccc(C)c(F)c4F)c3C[C@H]2CN1C(=O)c1ccccc1`, with 0.409. Turning to `COc1ccccc1CN1C(=O)c2ccccc2[C@](Cc2ccccc2I)(C(=O)O)[C@@H]1c1ccc(CO)cc1`, the composite z-score is -0.262. In the case of `COc1ccc([C@H]2OC[C@@H]3C[C@H](Cc4ccccc4)C(=O)N32)cc1`, the composite z-score came to 0.277. Regarding `COCCOC(=O)N1C(=O)[C@@]2(c3cc(C#CC4(O)CCCCCC4)ccc31)[C@H](c1ccc(O)cc1)N1[C@H](c3ccccc3)[C@H](c3ccccc3)OC(=O)[C@H]1[C@@H]2C(=O)N1CCN(c2ncccn2)CC1`, the composite z-score came out at 0.756. Compound `CCCC1(C(=O)OC)C=C2C(=C(C)C(=O)C2C)CN1` (stereo not given) gave a composite z-score of 0.454. Turning to `COc1cc(NN2C(C(O)c3ccco3)C=CC3C(=O)N(C)C(=O)C32)cc(OC)c1OC` (stereo not given), the composite z-score was found to be 0.775. Regarding `CCCNC(=O)[C@@H]1c2ccccc2C(=O)N(Cc2ccc(OC(F)(F)F)cc2)[C@H]1c1ccc(CO)cc1`, the composite z-score was 0.0347.

Take `C=CC[C@@H](OC(=O)Nc1ccc(OC)cc1)c1ccc(O)c(F)c1`: the composite z-score was -0.535.

With `CCCC[C@@H](O)C1=C(COC)C[C@H]2C(=O)N(Cc3ccccc3)C(=O)[C@H]2[C@H]1CO`, the composite z-score is -0.173. Regarding `CC(C)NC(=O)[C@@]1(c2ccc([N+](=O)[O-])cc2)CC(=O)N(C2CCCCC2)[C@@H]1c1ccc(CO)cc1`, the composite z-score is -0.114. Then `CC1CC/C=C\[C@H]2OC34C=CCN(c5ccc(Cl)cc5)C(=O)[C@H]3N(C(C)CO)C(=O)[C@]4(C)C2C(=O)O1` (stereo not given in full), with -0.732; and `COc1cc2c(cc1O)C(C1CC1)N(Cc1cccc(OC(F)(F)F)c1)CC2` (stereo not given), with -0.182. `CC(c1ccccc1)C(O)C1C=CC2C(=O)N(C)C(=O)C2N1Nc1ccccc1` (stereo not given): the composite z-score was determined as 0.814. In the case of `CCOC(=O)C1=CC[C@@H](c2ccccc2F)N(S(=O)(=O)c2ccc(C)cc2)[C@H]1c1ccccc1`, the composite z-score came out at 0.789.
